Records with an inconclusive call do not appear. Active and inactive are the calls of the source. Unless noted, the call rests on the fitted dose curve.
Assays:
[1] = Nuclear factor erythroid 2-related factor 2/antioxidant responsive element (Nrf2/ARE) small molecule agonists: qHTS cell viability counter screen in human keratinocytes (AID 1919968; active means well fitted curve in the direction sought with a large enough effect in the repeat runs; an effect the other way counts as inactive or inconclusive; further: nearly all actives have a fitted effect of over 55% in size)
Method in brief: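 Seed 1,500 KeratinoSens cells per well, then incubate 5 h at 37 C/5% CO2. Add compounds in DMSO and incubate 23 h. Add CellTiter-Fluor, wait 1 h and read fluorescence.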

[2] = Nuclear factor erythroid 2-related factor 2/antioxidant responsive element (Nrf2/ARE) small molecule agonists: luciferase reporter gene qHTS assay in human keratinocytes (AID 1919969); further: nearly all actives have a fitted effect of over 35% in size
[3] = target: Gonadotropin-releasing hormone receptor (Homo sapiens) (UniProt P30968); experiment: Human gonadotropin-releasing hormone receptor (GnRHR) small molecule agonists, calcium flux assay in GnRHR-HEK293 cells (AID 1920063); further: nearly all actives have a fitted effect of over 35% in size
Method in brief: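 Cells: HEK293 stably expressing human GnRHR. Steps: overnight (18 h) culture, 1 h calcium dye loading at 37 C, compound addition, kinetic fluorescence read at 480/540 nm. Each compound tested at 15 concentrations in triplicate.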

[4] = target: KiSS-1 receptor (Homo sapiens) (UniProt Q969F8); experiment: Human kisspeptin (KISS1R) small molecule agonists, calcium flux assay in KISS1R-HEK293 cells (AID 1920064; active means well fitted curve in the direction sought with a large enough effect in the repeat runs; an effect the other way counts as inactive or inconclusive)
Method in brief: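 Cells plated and incubated 18 h; dye added, 1 h at 37 C; compounds in DMSO pinned in; signal read at 480/540 nm every second for 3 min. Each compound tested at 15 concentrations in triplicate.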

[5] = G protein-coupled receptor (GPCR) small molecule agonists, calcium flux assay: HEK293 wild type cell line counter screen (AID 1920065)
Method in brief: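 Counter-screen of the Tox21 10K library for non-specific calcium release: dye-loaded cells received compounds in DMSO and were monitored by kinetic fluorescence (480/540 nm, 3 min). Fifteen concentrations, run in triplicate.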

[6] = p53 small molecule agonists, cell-based qHTS assay with human liver microsomes (AID 1963577)
Method in brief: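 Fluorescence of the beta-lactamase reporter in p53RE-bla cells, detected with LiveBLAzer substrate (2 h, room temperature, dark), served as the read-out after 16 h compound exposure at 37 C with human liver microsomes and NADPH, each 0.5 mg/mL final.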

[7] = p53 small molecule agonists, cell-based qHTS assay with rat liver microsomes (AID 1963578)
Method in brief: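 Cells carrying a p53 response element–beta-lactamase reporter were plated and rested 5 h, then dosed with compound in DMSO plus rat liver microsomes and NADPH, each at 0.5 mg/mL final. After 16 h at 37 C, LiveBLAzer substrate was added for 2 h.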

[8] = p53 small molecule agonists, cell-based qHTS assay with human liver microsomes: qHTS cell viability counter screen (AID 1963579); further: nearly all actives have a fitted effect of over 45% in size
Method in brief: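 Cytotoxicity counter screen: p53RE-bla, 4,000 cells/well; 5 h settle, 37 C/5% CO2; cpd + HLM 0.5 mg/mL + NADPH 0.5 mg/mL (final); 16 h, 37 C; CellTiter-Glo, 30 min RT, luminescence.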

[9] = p53 small molecule agonists, cell-based qHTS assay with rat liver microsomes: qHTS cell viability counter screen (AID 1963580); further: nearly all actives have a fitted effect of over 45% in size
Method in brief: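 HCT-116 p53RE-bla, 4,000 cells/well, 5 h pre-incubation; cpd + rat liver microsomes 0.5 mg/mL + NADPH 0.5 mg/mL (final); 16 h, 37 C; CellTiter-Glo, 30 min RT; luminescence.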

[10] = p53 small molecule agonists, cell-based qHTS assay: qHTS cell viability counter screen (AID 1963581); further: nearly all actives have a fitted effect of over 45% in size
Method in brief: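 Cells: HCT-116 with p53 response element-driven beta-lactamase. Treatment: 16 h, 37 C, compounds in DMSO. Read: CellTiter-Glo luminescence after 30 min RT.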

[11] = p53 small molecule agonists, cell-based qHTS assay (AID 1963582; active means well fitted activation curve with a large enough effect in the signal ratio in the repeat runs, not every such curve was filed as active; the % refers to the signal ratio)
Method in brief: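 Quantitative HTS in p53RE-bla cells: after a 5 h settling period, compounds delivered in DMSO were left on cells for 16 h at 37 C, and reporter induction was measured as fluorescence following 2 h substrate loading.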

[12] = target: 5-hydroxytryptamine receptor 2A (Homo sapiens) (UniProt P28223); experiment: 5-hydroxytryptamine receptor 2A (HTR2A) small molecule antagonists, cell-based qHTS assay (AID 1963586); further: nearly all actives have a fitted effect of over 45% in size
Method in brief: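 Antagonist-mode intracellular calcium assay: DOI (4 nM) added after 5 min compound pre-incubation at room temperature to dye-loaded HTR2A-CHO cells. Fluorescence followed for 3 min, sampled every second.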

[13] = target: 5-hydroxytryptamine receptor 2A (Homo sapiens) (UniProt P28223); experiment: 5-hydroxytryptamine receptor 2A (HTR2A) small molecule agonists, cell-based qHTS assay (AID 1963587); further: nearly all actives have a fitted effect of over 30% in size
Method in brief: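 Kinetic calcium-flux fluorescence (2 min, 1 sec intervals) after compound addition in agonist mode. HTR2A-CHO cells were cultured 18 h, then dye-loaded 1 h at 37 C.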

[14] = target: Muscarinic acetylcholine receptor M1 (Homo sapiens) (UniProt P11229); experiment: Cholinergic receptor muscarinic 1 (CHRM1) small molecule antagonists, cell-based qHTS assay (AID 1963588); further: nearly all actives have a fitted effect of over 40% in size
Method in brief: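 CHRM1-CHO calcium-flux assay, antagonist mode. Cells were seeded 18 h, dye-loaded 1 h at 37 C and given compound for 5 min at RT, then acetylcholine was added at 50nM. FDSS fluorescence was read 3 min; 15 concentrations, three runs.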

[15] = target: Muscarinic acetylcholine receptor M1 (Homo sapiens) (UniProt P11229); experiment: Cholinergic receptor muscarinic 1 (CHRM1) small molecule agonists, cell-based qHTS assay (AID 1963589); further: nearly all actives have a fitted effect of over 35% in size
Method in brief: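 Agonist-mode qHTS in CHO cells stably carrying human muscarinic M1. Intracellular calcium is tracked by fluorescence every second after compound transfer; each compound runs at 15 concentrations in three independent runs.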

[16] = cAMP Responsive Elements (CRE) small molecule agonists, cell-based qHTS assay (AID 1963590)
Method in brief: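 Agonist mode qHTS in CRE-bla HEK 293T cells: compounds dosed from DMSO for 3 h at 37 C/5% CO2, followed by LiveBLAzer B/G FRET substrate for 2 h at room temperature.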

[17] = cAMP Responsive Elements (CRE) small molecule antagonists, cell-based qHTS assay (AID 1963591; active means well fitted inhibition curve with a large enough effect in the signal ratio in the repeat runs, not every such curve was filed as active; the % refers to the signal ratio)
Method in brief: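 Antagonist mode: test compounds are co-incubated with the adenylyl cyclase activator NKH477 (0.25 uM final) on CRE-bla HEK293T cells for 3 h at 37 °C, followed by LiveBLAzer substrate loading.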

[18] = target: Beta-2 adrenergic receptor (Homo sapiens) (UniProt P07550); experiment: Adrenergic beta2 receptor (ADRB2) small molecule antagonists, cell-based qHTS assay (AID 1963592); further: series mostly up to about 92 µM; nearly all actives have a fitted effect of over 50% in size
Method in brief: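 Cells (CHO, stable ADRB2 overexpression) incubated 18-20hr at 37C; compounds added from DMSO; agonist mix (1nM isoproterenol, 100uM IBMX, 25uM Ro-20-1724) added; 0.5hr RT; d2-cAMP and anti-cAMP-cryptate added; 1hr RT; 665/615 nm read.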

[19] = target: D(2) dopamine receptor (Homo sapiens) (UniProt P14416); experiment: Dopamine D2 receptor (DRD2) small molecule agonists, cell-based qHTS assay (AID 1963594); further: nearly all actives have a fitted effect of over 35% in size
Method in brief: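 cAMP accumulation in DRD2-HEK293 cells measured by HTRF after 1 h detection; compounds added 10 min before NKH477 (200nM […]) forskolin-analogue stimulation, 30 min at room temperature, with Ro20-1724 present at 0.1 mM final.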

[20] = target: D(2) dopamine receptor (Homo sapiens) (UniProt P14416); experiment: Dopamine D2 receptor (DRD2) small molecule antagonists, cell-based qHTS assay (AID 1963595; active means well fitted inhibition curve with a large enough effect in the signal ratio in the repeat runs, with a control signal flat; the % refers to the signal ratio)
Method in brief: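 Readout: HTRF cAMP, cAMP-d2 competing with cellular cAMP for anti-cAMP cryptate, read after 1 h. Cells: DRD2-HEK293. Conditions: 0.1 mM Ro20-1724, 12 nM quinpirole, 200 nM NKH477, 30 min RT.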

Measured: Potency

Sequence of KiSS-1 receptor (Homo sapiens) (Q969F8 whole entry, looked up): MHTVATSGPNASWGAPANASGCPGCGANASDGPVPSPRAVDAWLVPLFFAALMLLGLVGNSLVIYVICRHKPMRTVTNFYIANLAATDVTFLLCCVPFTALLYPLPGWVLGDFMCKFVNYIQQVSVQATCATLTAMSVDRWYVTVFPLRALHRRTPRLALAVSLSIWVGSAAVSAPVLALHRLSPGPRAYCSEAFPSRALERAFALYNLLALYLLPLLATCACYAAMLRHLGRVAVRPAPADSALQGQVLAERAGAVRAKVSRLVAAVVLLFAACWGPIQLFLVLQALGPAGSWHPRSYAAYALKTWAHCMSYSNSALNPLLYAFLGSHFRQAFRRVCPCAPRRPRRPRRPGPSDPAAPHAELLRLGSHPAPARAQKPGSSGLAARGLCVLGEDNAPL
Sequence of Muscarinic acetylcholine receptor M1 (Homo sapiens) (P11229 whole entry, looked up): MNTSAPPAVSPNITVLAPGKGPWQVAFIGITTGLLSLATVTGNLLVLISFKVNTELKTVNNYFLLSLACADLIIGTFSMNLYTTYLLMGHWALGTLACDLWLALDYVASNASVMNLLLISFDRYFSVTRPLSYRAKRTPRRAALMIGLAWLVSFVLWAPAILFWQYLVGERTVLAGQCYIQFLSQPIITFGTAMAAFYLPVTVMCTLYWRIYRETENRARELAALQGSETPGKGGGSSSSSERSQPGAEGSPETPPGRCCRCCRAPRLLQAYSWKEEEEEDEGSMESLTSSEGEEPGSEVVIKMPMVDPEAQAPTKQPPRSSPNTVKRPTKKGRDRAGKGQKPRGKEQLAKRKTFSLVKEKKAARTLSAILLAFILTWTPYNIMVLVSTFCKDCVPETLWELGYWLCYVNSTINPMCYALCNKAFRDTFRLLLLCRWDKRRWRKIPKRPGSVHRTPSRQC
Sequence of 5-hydroxytryptamine receptor 2A (Homo sapiens) (P28223 whole entry, looked up): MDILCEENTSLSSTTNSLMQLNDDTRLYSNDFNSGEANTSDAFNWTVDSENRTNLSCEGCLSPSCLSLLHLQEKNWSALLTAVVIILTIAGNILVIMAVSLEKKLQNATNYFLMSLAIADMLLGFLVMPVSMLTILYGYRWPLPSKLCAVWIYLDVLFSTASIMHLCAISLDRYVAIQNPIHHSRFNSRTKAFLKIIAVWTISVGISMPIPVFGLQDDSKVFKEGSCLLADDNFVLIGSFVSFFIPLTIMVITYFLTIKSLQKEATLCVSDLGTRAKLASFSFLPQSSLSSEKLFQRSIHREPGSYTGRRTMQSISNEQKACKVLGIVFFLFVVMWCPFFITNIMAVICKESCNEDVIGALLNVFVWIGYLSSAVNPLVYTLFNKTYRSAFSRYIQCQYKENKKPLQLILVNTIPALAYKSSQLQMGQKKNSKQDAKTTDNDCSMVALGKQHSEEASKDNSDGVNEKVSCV
Sequence of D(2) dopamine receptor (Homo sapiens) (P14416 whole entry, looked up): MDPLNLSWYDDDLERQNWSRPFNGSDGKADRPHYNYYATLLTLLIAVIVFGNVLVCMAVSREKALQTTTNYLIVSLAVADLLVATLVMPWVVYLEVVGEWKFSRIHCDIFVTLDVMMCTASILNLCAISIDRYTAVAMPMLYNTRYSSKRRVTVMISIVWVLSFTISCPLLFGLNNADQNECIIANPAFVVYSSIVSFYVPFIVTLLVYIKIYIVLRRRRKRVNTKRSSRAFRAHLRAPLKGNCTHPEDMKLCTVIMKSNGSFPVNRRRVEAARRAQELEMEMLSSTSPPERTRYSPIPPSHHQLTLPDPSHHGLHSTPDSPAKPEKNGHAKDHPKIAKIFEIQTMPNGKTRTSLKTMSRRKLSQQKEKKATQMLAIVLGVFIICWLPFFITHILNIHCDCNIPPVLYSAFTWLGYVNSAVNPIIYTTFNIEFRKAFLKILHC
Sequence of Gonadotropin-releasing hormone receptor (Homo sapiens) (P30968 whole entry, looked up): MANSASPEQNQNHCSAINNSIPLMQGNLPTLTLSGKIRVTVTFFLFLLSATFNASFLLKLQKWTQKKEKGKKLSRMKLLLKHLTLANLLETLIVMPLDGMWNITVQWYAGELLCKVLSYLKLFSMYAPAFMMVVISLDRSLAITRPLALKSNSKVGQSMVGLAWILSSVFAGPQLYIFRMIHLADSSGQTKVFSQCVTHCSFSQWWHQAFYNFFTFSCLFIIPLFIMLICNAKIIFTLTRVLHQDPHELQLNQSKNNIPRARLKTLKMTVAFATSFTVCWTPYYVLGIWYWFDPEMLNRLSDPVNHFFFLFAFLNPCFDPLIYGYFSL
Sequence of Beta-2 adrenergic receptor (Homo sapiens) (P07550 whole entry, looked up): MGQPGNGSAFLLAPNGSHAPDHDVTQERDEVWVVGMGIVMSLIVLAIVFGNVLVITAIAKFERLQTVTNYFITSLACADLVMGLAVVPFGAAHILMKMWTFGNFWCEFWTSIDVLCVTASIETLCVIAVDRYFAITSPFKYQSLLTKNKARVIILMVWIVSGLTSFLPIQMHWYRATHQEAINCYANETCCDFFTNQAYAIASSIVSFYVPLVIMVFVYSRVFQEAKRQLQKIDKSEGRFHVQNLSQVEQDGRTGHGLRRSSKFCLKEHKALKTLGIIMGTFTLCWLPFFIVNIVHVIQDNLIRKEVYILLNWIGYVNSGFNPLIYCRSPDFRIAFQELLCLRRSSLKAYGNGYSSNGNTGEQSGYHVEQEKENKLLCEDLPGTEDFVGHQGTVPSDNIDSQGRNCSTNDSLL

Cc1c(N=C=O)cccc1N=C=O
inactive: all assays above

CC(C)(C)OC(=O)c1ccccc1C(=O)O
inactive: all assays above

CCCCN(CCCC)C(C(N)=O)c1ccc(OC)cc1 (stereo not drawn)
inactive: all assays above

OC1CCCc2ccccc21 (stereo not drawn)
inactive: all assays above

CCc1cccc(CC)c1NC(=O)CN(CC(=O)O)CC(=O)O
inactive: all assays above

CC(CO)(CO)C(=O)O
inactive: all assays above

Cc1cc(C)cc([N+](=O)[O-])c1
inactive: all assays above

CCN(CC)c1ccc(C=O)cc1
not listed: [20]
inactive: all other assays above

OC1OCCOC1O (stereo not drawn)
inactive: all assays above

Cc1cccc(C)c1NC(=O)c1ccc(N)cc1
inactive: all assays above

C=C(C)C(=O)OCC(C)(C)COC(=O)C(=C)C
inactive: all assays above

CC(C)=CCC/C(C)=C\C#N
not listed: [20]
inactive: all other assays above

Nc1ccnc(=O)[nH]1
inactive: all assays above

— PubChem BioAssay (Tox21)
